Compound activity from PubChem BioAssay.
HepG2 viability: qHTS for Inhibitors of TGF-b: Cytotox Counterscreen; HepG2 CAGA-GFP viability, ATP luminescence, 18 h; hit rate 0.76% among 410,000; Potency, µM (top dose mostly 46.1 µM), without a hit: at the top dose activity change, negative = cytotoxicity, most hits filed as cytotoxic
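CellTiter-Glo luminescence gave cytotoxicity after 18 hours at 37 degrees C. The cells were HepG2 CAGA-GFP in 1% FBS DMEM, stimulated with 500 pg/mL TGF-beta after compound addition. %Activity was normalised to no-cell wells (complete cell-killing) and DMSO (no toxicity), and curves were fitted and classified.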
TGFb inhibitor: qHTS for Inhibitors of TGF-b. Potency, µM (top dose mostly 46.1 µM), inactives show top-dose activity, negative = inhibition, actives largely listed as inhibitors. HepG2 CAGA-GFP TGF-b/SMAD3 reporter, GFP fluorescence, 18 h; TGF-beta stimulated, 500 pg/mL final. hit rate 1.2% among 410,000; note: % is set by controls: 0 for no effect and ±100 for the full control effect; nearly all actives have a fitted effect of over 65% in size
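Inhibition of TGF-beta-driven CAGA-GFP reporter expression in HEPG2 cells is measured by cellular GFP fluorescence after 18 h stimulation with 500 pg/mL recombinant TGF-beta in 1% FBS medium at 37 degrees C.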
DT40 TDP1 no CPT: qHTS for Inhibitors of human tyrosyl-DNA phosphodiesterase 1 (TDP1): qHTS in cells in absence of CPT; DT40 Tdp1-/- hTDP1 cells, no CPT, ATP luminescence, 48 h; Potency, µM (series often up to 46.2 µM), inactives show at the highest dose activity change, negative = growth inhibition, most hits filed as inhibitors; hit rate 15% among 420,000; AID 686978, 2013; note: % is set by controls: 0 for no effect and ±100 for the full control effect; nearly all actives have a fitted effect of over 55% in size
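Readout: luminescence from CellTiter-Glo after 30 min in the dark at RT. Cells: DT40 Tdp1-/- with stable hTDP1, 400/well. Exposure: compounds alone, ≥48 hr, 37 °C.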
S2 tox: Viability Counterscreen for Primary qHTS for Inhibitors of ATXN expression; S2 cells (HEK-293 line with an ATXN2-luciferase reporter) viability, CellTiter-Fluor protease fluorescence, 24 h; Potency, µM (series often up to 56.7 µM), actives largely listed as cytotoxic; hit rate 0.49% among 400,000; note: nearly all actives have a fitted effect of over 40% in size
ATXN2 expr inh: Primary qHTS for Inhibitors of ATXN expression | HEK-293 ATXN2-luciferase reporter, luminescence, 24 h | Potency, µM (series often up to 57 µM), for the others: at the top dose activity change, negative = inhibition, most hits filed as inhibitors | hit rate 0.72% among 360,000 | AID 1745845, 2022; note: % is set by controls: 0 for no effect and ±100 for the full control effect; nearly all actives have a fitted effect of over 55% in size
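qHTS (up to 57 uM final) was run with 24 h compound exposure of reporter cells at 37 °C. Each well was multiplexed: SteadyGlo luminescence measured ATXN2-luciferase expression after a fluorogenic Gly-Phe-AFC viability readout (25 uM final).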
TDP1 cell CPT: qHTS for Inhibitors of human tyrosyl-DNA phosphodiesterase 1 (TDP1): qHTS in cells in presence of CPT | chicken DT40 Tdp1-/-;hTDP1 cells + 20 nM CPT, ATP luminescence, 48 h | Potency, µM (highest dose often 46.2 µM), inactives show at the top dose activity change, negative = growth inhibition, usual class: inhibitors | hit rate 12% among 420,000 | AID 686979, 2013; note: % is set by controls: 0 for no effect and ±100 for the full control effect; nearly all actives have a fitted effect of over 55% in size
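Chicken DT40 Tdp1-/- cells complemented with human TDP1, 400 cells/well, exposed to compounds plus 20 nM camptothecin for at least 48 h at 37 C; viability read as ATP content by CellTiter-Glo luminescence.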
The depositor's hits bear a star; i = inactive; ? = inconclusive; · = no result given; [ ] = dose if it differs, or a comment. Only some compounds are listed: those with a hit (about 17% of all), similar ones and a draw of the others. Calls come from the whole dose curve; as a rule, active = well fitted curve in the direction sought with a large enough effect; inconclusive = small, poorly fitted or top-dose-only effect, or another doubt; inactive = no such curve, though single readings can be large; an effect the other way counts as inactive or inconclusive. Potency is the fitted concentration of half-maximal effect.

SMILES | HepG2 viability | TGFb inhibitor | DT40 TDP1 no CPT | S2 tox | ATXN2 expr inh | TDP1 cell CPT
O=C(Nc1ccccc1N1CCN(C(=O)c2ccccc2)CC1)c1cc2ccccc2o1 | 0% | 18% | 21µM* | i | -12% | ?
O=c1oc(-c2ccccc2F)nc2c1cnn2-c1ccccc1 | -46% | -3% | 23µM* | i | -39% | ?
Cc1cc(C)cc(N(CC(=O)NCc2ccco2)S(=O)(=O)c2ccccc2)c1 | 2% | 8% | -30% | i | -14% | -13%
NS(=O)(=O)c1ccc(CNC(=O)NC23CC4CC(CC(C4)C2)C3)cc1 | -9% | 11% | -8% | i | 6% | -14%
NC1=NC(c2ccccc2C(F)(F)F)N(c2ccc(F)c(Cl)c2)C(N)=N1 (stereo not given) | -25% | -5% | 4.1µM* | i | -14% | 21µM*
CCOc1ccc(-c2cccc(NS(=O)(=O)c3ccc(C)s3)c2)nn1 | -21% | -15% | ? | i | -8% | 23µM*
Cn1c(SCC(=O)NC2CC2)nnc1-c1cccs1 | -31% | -1% | -6% | i | -1% | -12%
CCOC(=O)N1CCN(C(=O)c2ccc(Oc3ccc([N+](=O)[O-])cc3)cc2)CC1 | 0% | -24% | 23µM* | i | ? | 16µM*
C=C(C)C(=O)Nc1cccc(C2=NOC3(C2)C[C@H](C(N)=O)N(C(=O)COc2ccc(Cl)cc2)C3)c1 (stereo not given in full) | -1% | -12% | -7% | i | 2% | -1%
Cc1ccc2cc(CN(CCN(C)C)C(=O)Nc3ccc(Cl)cc3)c(=O)[nH]c2c1 | -6% | 4% | 16µM* | i | 87% | ?
CCO[C@@H]1OC(C(=O)N2CCN(Cc3ccccc3)CC2)=C[C@H](C)[C@H]1CCCO | -19% | -1% | -12% | i | -1% | -8%
O=C(COc1cccnc1[N+](=O)[O-])N1N=C(c2ccc(Cl)cc2)CC1c1ccco1 (stereo not given) | 0% | -10% | 2.9µM* | i | -8% | ?
Cc1c(N=C(N)/N=C(\N)Nc2ccc(Br)cc2)c(=O)n(-c2ccccc2)n1C | 1% | 0% | ? | ? | -14% | ?
Nc1nc(N)c(N=O)c(Nc2cccc(Cl)c2)n1 | · | · | 10µM* | i | -12% | 5.8µM*
O=C(NNC(=S)NC(=O)c1ccc(F)cc1)c1ccncc1 | -1% | -16% | 23µM* | i | -35% | 18µM*
Cc1ccc(C)c(C(=O)c2ccccc2NC(=O)c2ccccn2)c1 | -11% | -17% | 9.2µM* | i | -3% | 16µM*
Nc1ccn(C2OC(COC(=O)C34CC5CC(CC(C5)C3)C4)C(O)C2O)c(=O)n1 (stereo not given) | 5% | 12% | 0.37µM* | i | -9% | 0.052µM*
CCN1CCN(C(=O)c2nn(C)c3c2CS(=O)(=O)c2ccccc2-3)CC1 | 7% | 18% | 8% | i | 5% | 5%
CCOc1ccc(C2C(C(=O)Nc3ccccc3OC)=C(C)Nc3c(C(=O)Nc4cccc(C)c4)cnn32)cc1 (stereo not given) | -1% | -10% | ? | · | · | ?
CC1Cc2ccccc2N1C(=O)CCn1c(=O)sc2ccccc21 (stereo not given) | 4% | 7% | 16µM* | i | -8% | ?
COc1ccc(C(C)(C)C)cc1S(=O)(=O)n1ccnc1C | -9% | -19% | ? | i | -1% | 0%
CCc1c(C)nc2ncnn2c1N1CCCC(C(=O)NCCc2ccc(OC)cc2)C1 (stereo not given) | -3% | 0% | ? | i | -13% | ?
COc1ccc(C(O)c2nc(-c3ccccc3OC)cs2)cc1 (stereo not given) | -7% | -18% | ? | i | 18% | ?
CCOC(=O)CN(C(=O)CSc1nnc(-c2cccc(OC)c2)o1)c1ccc(F)cc1 | -22% | -3% | 16µM* | i | 1% | ?
Cc1nn(CCCC(=O)Nc2sc3c(c2C#N)CCC3)c(C)c1[N+](=O)[O-] | -16% | -11% | ? | i | -21% | -28%
SMILES | HepG2 viability | TGFb inhibitor | DT40 TDP1 no CPT | S2 tox | ATXN2 expr inh | TDP1 cell CPT
CC1(C(=O)NCc2ccc(F)c(F)c2)Cc2c(-c3cccc(C(N)=O)c3)ccnc2O1 (stereo not given) | -19% | 7% | ? | ? | -2% | ?
COc1cc(C)ccc1S(=O)(=O)NC(=O)C1(C)CCN1C(=O)C1(c2ccc(Cl)cc2)CCC1 (stereo not given) | -16% | -6% | 3% | i | -15% | -4%
Nn1cnc2scc(-c3ccc(Cl)cc3)c2c1=O | -24% | 5% | -22% | ? | · | -9%
Cc1ccc(NCN2C(=O)C(=O)c3ccccc32)nc1 | -35% | 6.3µM* | 1.3µM* | i | -17% | 2.3µM*
C#Cc1ccc([C@@H]2C=C(C(=O)NCc3ccccc3)O[C@H](OCCCCO)C2)cc1 | -34% | 0% | -16% | i | -6% | -12%
COc1ccc(C(C)=O)cc1CSc1ncccn1 | 3% | 6% | 15% | i | 7% | 4%
Cc1c(-c2csc(N)n2)c2ccccc2n1C | -6% | 0% | -11% | i | -12% | 6%
COc1ccc(-c2cc(C(F)(F)F)nc(SCC(=O)N(C)Cc3cn(C)nc3C)n2)cc1OC | 4% | -6% | 12µM* | i | -6% | 18µM*
CC(=O)c1ccc(N2CCN(C(=O)Nc3ccc(Cl)cc3)CC2)cc1 | -5% | -25% | 10µM* | i | -29% | ?
Cc1ccc2[nH]c(C(=O)N3CCc4c(cnc(C)c4CNC(=O)c4ccccc4F)C3)cc2c1 | · | · | -17% | i | · | 19%[9.04 µM]
CC(=O)Nc1ccc(-c2nnc(SCc3c(C)cc(C)cc3C)n2C)cc1 | -31% | 16% | -26% | i | -7% | -28%
CCOc1ccc(NC(=O)Cn2c(=O)n(-c3cccc(Cl)c3)c(=O)c3c2c2cc(C)ccc2n3C)cc1 | 3% | -1% | 1% | i | 8% | -9%
